# Results as given in PubChem BioAssay AID1159580 (chemical genetic matrix, 2015).
# Screen size: about 5,500 compounds; about 2,000 (36%) were called active. Not shown: some 18% with an inconclusive outcome. Some of the results follow. Values without a mark were called inactive. No stated cut-off is given here; in the data, active means normalized growth mostly below about 0.91 (no sharp cut-off); inconclusive means no clear call, values can overlap the other calls; inactive means mostly above about 0.92.
# Assay: chemical genetic growth profiling, strain panel (AID 1159580);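 further: tested at 20 µM; growth read once vehicle control cultures reached saturation at 30 °C; 1 = growth at the plate median or of vehicle wells; lower values mean less growth of the strain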
# Conditions: S. cerevisiae deletion strains, growth OD
smiles,measurement,setting,value
COC(=O)[C@]1(C)CCC[C@]2(C)c3ccc(C(C)C)cc3C(=O)CC12 (stereo partly drawn),normalized growth,"locus YAL013W, strain DEP1, hits give low values",0.981
same,normalized growth,"locus YAL021C, strain ccr4, hits give low values",0.992
same,normalized growth,"locus YAL026C, strain drs2, hits give low values",0.952
same,normalized growth,"locus YAL030W, strain snc1, hits give low values",0.974
same,normalized growth,"locus YBL061C, strain skt5, hits give low values",0.972
same,normalized growth,"locus YBR009C, strain hhf1, hits give low values",0.961
same,normalized growth,"locus YBR021W, strain FUR4, hits give low values",1.1
same,normalized growth,"locus YBR023C, strain chs3, hits give low values",0.973
same,normalized growth,"locus YBR171W, strain sec66, hits give low values",0.869 (active)
same,normalized growth,"locus YBR229C, strain ROT2, hits give low values",0.986
same,normalized growth,"locus YBR231C, strain swc5, hits give low values",0.968
same,normalized growth,"locus YBR279W, strain paf1, hits give low values",0.971
same,normalized growth,"locus YCL011C, strain gbp2, hits give low values",0.961
same,normalized growth,"locus YCL016C, strain dcc1, hits give low values",0.979
same,normalized growth,"locus YCL029C, strain bik1, hits give low values",1.01
same,normalized growth,"locus YCL061C, strain MRC1, hits give low values",0.968
same,normalized growth,"locus YCL069W, strain vba3, hits give low values",0.956
same,normalized growth,"locus YCR088W, strain abp1, hits give low values",0.96
same,normalized growth,"locus YDL005C, strain med2, hits give low values",0.945
same,normalized growth,"locus YDL035C, strain GPR1, hits give low values",0.999
same,normalized growth,"locus YDL040C, strain nat1, hits give low values",0.96
same,normalized growth,"locus YDL074C, strain BRE1, hits give low values",0.863
same,normalized growth,"locus YDL101C, strain DUN1, hits give low values",0.969
same,normalized growth,"locus YDL134C, strain PPH21, hits give low values",0.974
same,normalized growth,"locus YDL185W, strain tfp1, hits give low values",1
same,normalized growth,"locus YDL192W, strain arf1, hits give low values",1.01
same,normalized growth,"locus YDR001C, strain nth1, hits give low values",0.957
same,normalized growth,"locus YDR069C, strain doa4, hits give low values",0.974
same,normalized growth,"locus YDR101C, strain arx1, hits give low values",1.01
same,normalized growth,"locus YDR137W, strain rgp1, hits give low values",0.866
same,normalized growth,"locus YDR150W, strain NUM1, hits give low values",0.975
same,normalized growth,"locus YDR159W, strain sac3, hits give low values",0.95
same,normalized growth,"locus YDR162C, strain NBP2, hits give low values",0.866
same,normalized growth,"locus YDR195W, strain ref2",0.97
same,normalized growth,"locus YDR297W, strain sur2, hits give low values",0.967
same,normalized growth,"locus YDR318W, strain mcm21, hits give low values",1.02
same,normalized growth,"locus YDR334W, strain swr1, hits give low values",0.948
same,normalized growth,"locus YDR335W, strain msn5, hits give low values",0.978
same,normalized growth,"locus YDR388W, hits give low values",1
same,normalized growth,"locus YDR392W, strain spt3, hits give low values",0.732 (active)
same,normalized growth,"locus YDR502C, strain sam2, hits give low values",0.985
same,normalized growth,"locus YEL003W, strain gim4, hits give low values",0.977
same,normalized growth,"locus YEL037C, strain rad23, hits give low values",0.95
same,normalized growth,"locus YEL061C, strain CIN8 (second series), hits give low values",0.948
same,normalized growth,"locus YEL061C, strain CIN8, hits give low values",0.997
same,normalized growth,"locus YER015W, strain faa2, hits give low values",0.974
same,normalized growth,"locus YER016W, strain bim1, hits give low values",0.958
same,normalized growth,"locus YER110C, hits give low values",1.02
same,normalized growth,"locus YER111C, strain swi4, hits give low values",0.956
same,normalized growth,"locus YER155C, strain BEM2 (second series), hits give low values",0.956
same,normalized growth,"locus YER155C, strain BEM2, hits give low values",0.995
same,normalized growth,"locus YER167W, strain BCK2, hits give low values",0.997
same,normalized growth,"locus YFR010W, strain ubp6, hits give low values",0.977
same,normalized growth,"locus YGL078C, strain dbp3, hits give low values",0.988
same,normalized growth,"locus YGL086W, strain mad1, hits give low values",1.01
same,normalized growth,"locus YGL167C, strain pmr1, hits give low values",0.928
same,normalized growth,"locus YGL173C, strain kem1, hits give low values",0.97
same,normalized growth,"locus YGL227W, strain vid30, hits give low values",0.972
same,normalized growth,"locus YGL240W, strain doc1, hits give low values",0.973
same,normalized growth,"locus YGL248W, strain PDE1, hits give low values",0.971
same,normalized growth,"locus YGL253W, strain hxk2, hits give low values",0.978
same,normalized growth,"locus YGR078C, strain PAC10, hits give low values",0.957
same,normalized growth,"locus YGR135W, strain pre9, hits give low values",0.954
same,normalized growth,"locus YGR229C, strain SMI1, hits give low values",0.861
same,normalized growth,"locus YGR252W, strain gcn5, hits give low values",1.1
same,normalized growth,"locus YHR013C, strain ard1, hits give low values",0.959
same,normalized growth,"locus YHR027C, strain rpn1, hits give low values",0.971
same,normalized growth,"locus YHR030C, strain SLT2, hits give low values",1
same,normalized growth,"locus YHR079C, strain IRE1 (second series), hits give low values",0.999
same,normalized growth,"locus YHR094C, strain hxt1, hits give low values",0.995
same,normalized growth,"locus YHR129C, strain ARP1, hits give low values",0.994
same,normalized growth,"locus YHR142W, strain chs7, hits give low values",0.98
same,normalized growth,"locus YHR200W, strain rpn10, hits give low values",0.993
same,normalized growth,"locus YIL066C, strain RNR3, hits give low values",0.974
same,normalized growth,"locus YIL073C, strain SPO22, hits give low values",1.01
same,normalized growth,"locus YIL125W, strain kgd1, hits give low values",0.996
same,normalized growth,"locus YIR030C, strain dcg1, hits give low values",0.993
same,normalized growth,"locus YJL092W, strain hpr5, hits give low values",0.946
same,normalized growth,"locus YJL095W, strain BCK1 (second series), hits give low values",0.972
same,normalized growth,"locus YJL095W, strain BCK1, hits give low values",0.889
same,normalized growth,"locus YJL115W, strain asf1, hits give low values",0.962
same,normalized growth,"locus YJL129C, strain trk1, hits give low values",0.899
same,normalized growth,"locus YJL134W, strain LCB3, hits give low values",0.989
same,normalized growth,"locus YJL154C, strain vps35, hits give low values",0.967
same,normalized growth,"locus YJL164C, strain tpk1, hits give low values",0.957
same,normalized growth,"locus YJL166W, strain qcr8, hits give low values",0.968
same,normalized growth,"locus YJL168C, strain set2, hits give low values",0.998
same,normalized growth,"locus YJL187C, strain SWE1 (second series), hits give low values",0.98
